Experimental data as given in the supplement of paper PMC4466140.

Experiments:
Test in all cases: SPOT peptide array binding signal intensity (averaged, normalized) (arbitrary units (background-subtracted, floor 0; scale differs between SH3 domains)); higher = stronger binding of the SH3 domain to the peptide
[1] = molecular target: CaNbp2
Outline: (§1)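 Detection of bound protein relied on anti-GST antibody, an HRP anti-mouse secondary and luminol, with imaging and quantification in Genespotter. The bound protein was GST-fused SH3 domains from four yeast species, incubated at 10 μg/ml overnight at 4°C in TBS-based blocking buffer on cellulose membranes carrying synthetic 15-mer peptides with cysteines replaced by serines. Binding signal is normalized, background-subtracted spot intensity averaged over replicates, in arbitrary units that differ between domains.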

[2] = molecular target: CaRvs167
Outline: as §1

[3] = molecular target: CaRvs167-3
Outline: as §1

[4] = molecular target: CaSho1
Outline: as §1

[5] = molecular target: CaSla1-D1-D2
Outline: as §1

[6] = molecular target: CaSla1-D3
Outline: as §1

[7] = molecular target: ScAbp1
Outline: as §1

[8] = molecular target: ScBbc1
Outline: as §1

[9] = molecular target: ScBem1-D1
Outline: as §1

[10] = molecular target: ScBzz1-D1
Outline: as §1

[11] = molecular target: ScBzz1-D2
Outline: as §1

[12] = molecular target: ScCyk3
Outline: as §1

[13] = molecular target: ScFus1
Outline: as §1

[14] = molecular target: ScHof1
Outline: as §1

[15] = molecular target: ScHse1
Outline: as §1

[16] = molecular target: ScLsb1
Outline: as §1

[17] = molecular target: ScLsb2
Outline: as §1

[18] = molecular target: ScLsb3
Outline: as §1

[19] = molecular target: ScLsb4
Outline: as §1

[20] = molecular target: ScMyo3
Outline: as §1

[21] = molecular target: ScMyo5
Outline: as §1

[22] = molecular target: ScNbp2
Outline: as §1

[23] = molecular target: ScPex13
Outline: as §1

[24] = molecular target: ScRvs167
Outline: as §1

[25] = molecular target: ScSho1
Outline: as §1

[26] = molecular target: ScSla1-D1-D2
Outline: as §1

[27] = molecular target: ScSla1-D3
Outline: as §1

[28] = molecular target: SpAbp1-D1
Outline: as §1

[29] = molecular target: SpBbc1
Outline: as §1

[30] = molecular target: SpBzz1-D1
Outline: as §1

[31] = molecular target: SpBzz1-D2
Outline: as §1

[32] = molecular target: SpCyk3
Outline: as §1

[33] = molecular target: SpHof1
Outline: as §1

[34] = molecular target: SpHof1-2
Outline: as §1

[35] = molecular target: SpHof1-3
Outline: as §1

[36] = molecular target: SpHse1
Outline: as §1

[37] = molecular target: SpLsb1
Outline: as §1

[38] = molecular target: SpLsb4
Outline: as §1

[39] = molecular target: SpMyo1
Outline: as §1

[40] = molecular target: SpNbp2
Outline: as §1

[41] = molecular target: SpPex13
Outline: as §1

[42] = molecular target: SpRvs167
Outline: as §1

[43] = molecular target: SpSla1-D1-D2
Outline: as §1

[44] = molecular target: SpSla1-D3
Outline: as §1

RKNRAPPQRPRFNRD
SPOT peptide array binding signal intensity [1]: 1750 | SPOT peptide array binding signal intensity [2]: 31.5 | SPOT peptide array binding signal intensity [3]: 53 | SPOT peptide array binding signal intensity [4]: 423 | SPOT peptide array binding signal intensity [5]: 1480 | SPOT peptide array binding signal intensity [6]: 15 | SPOT peptide array binding signal intensity [7]: 153 | SPOT peptide array binding signal intensity [8]: 338 | SPOT peptide array binding signal intensity [9]: 26 | SPOT peptide array binding signal intensity [10]: 162 | SPOT peptide array binding signal intensity [11]: 16.5 | SPOT peptide array binding signal intensity [12]: 138 | SPOT peptide array binding signal intensity [13]: 293 | SPOT peptide array binding signal intensity [14]: 1.5 | SPOT peptide array binding signal intensity [15]: 1230 | SPOT peptide array binding signal intensity [16]: 248 | SPOT peptide array binding signal intensity [17]: 119 | SPOT peptide array binding signal intensity [18]: 1430 | SPOT peptide array binding signal intensity [19]: 53 | SPOT peptide array binding signal intensity [20]: 22 | SPOT peptide array binding signal intensity [21]: 14.5 | SPOT peptide array binding signal intensity [22]: 4260 | SPOT peptide array binding signal intensity [23]: 88.8 | SPOT peptide array binding signal intensity [24]: 238 | SPOT peptide array binding signal intensity [25]: 845 | SPOT peptide array binding signal intensity [26]: 1900 | SPOT peptide array binding signal intensity [27]: 49 | SPOT peptide array binding signal intensity [28]: 917 | SPOT peptide array binding signal intensity [29]: 54 | SPOT peptide array binding signal intensity [30]: 853 | SPOT peptide array binding signal intensity [31]: 9.75 | SPOT peptide array binding signal intensity [32]: 10 | SPOT peptide array binding signal intensity [33]: 285 | SPOT peptide array binding signal intensity [34]: 16.2 | SPOT peptide array binding signal intensity [35]: 360 | SPOT peptide array binding signal intensity [36]: 367 | SPOT peptide array binding signal intensity [37]: 154 | SPOT peptide array binding signal intensity [38]: 793 | SPOT peptide array binding signal intensity [39]: 15.5 | SPOT peptide array binding signal intensity [40]: 726 | SPOT peptide array binding signal intensity [41]: 30 | SPOT peptide array binding signal intensity [42]: 98.7 | SPOT peptide array binding signal intensity [43]: 61 | SPOT peptide array binding signal intensity [44]: 7.5
